Reference: PubChem BioAssay AID504847 (National Center for Advancing Translational Sciences (NCATS), 2011)
Several values for one entry are separate records, joined by “and”; a condition that tells them apart may be missing. Equal entries are not always repeated. About 3,700 (0.93%) of roughly 400,000 compounds were called active. Inconclusive results (about 3%) are left out. This is one part of a sample in which actives are shown more often than they occur. Calls come from the whole dose curve; as a rule, active = well fitted inhibition curve with a large enough effect; inconclusive = small, poorly fitted or top-dose-only effect, or another doubt; inactive = no such curve, though single readings can be large or run the other way.

target: Vitamin D3 receptor (Homo sapiens) (UniProt P11473); assay: Inhibitors of the vitamin D receptor (VDR): qHTS; conditions: VDR-SRC2-3 peptide fluorescence polarization, 2 h; max response, negative = inhibition: stronger effect = lower value
Outline: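 Fluorescence polarization assay of small-molecule disruption of VDR binding to coregulator peptide SRC2-3. Compounds and controls pin-transferred, then read after 2 h incubation at ambient room temperature.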
% is set by controls: 0 for no effect and ±100 for the full control effect; potency is the fitted concentration of half-maximal effect.

Sequence of Vitamin D3 receptor (Homo sapiens) (P11473 whole entry, looked up): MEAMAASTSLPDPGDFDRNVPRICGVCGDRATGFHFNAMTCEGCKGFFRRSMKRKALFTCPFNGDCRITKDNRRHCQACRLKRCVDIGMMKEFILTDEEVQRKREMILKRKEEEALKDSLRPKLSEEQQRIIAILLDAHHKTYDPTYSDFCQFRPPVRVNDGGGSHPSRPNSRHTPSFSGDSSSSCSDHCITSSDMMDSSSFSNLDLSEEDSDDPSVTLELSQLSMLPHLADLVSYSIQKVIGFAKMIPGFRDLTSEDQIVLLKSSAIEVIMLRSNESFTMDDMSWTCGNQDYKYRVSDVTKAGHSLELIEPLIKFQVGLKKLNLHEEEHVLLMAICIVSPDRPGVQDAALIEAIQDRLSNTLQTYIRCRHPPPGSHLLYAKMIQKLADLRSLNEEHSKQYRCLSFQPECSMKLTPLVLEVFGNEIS

SMILES | max response, negative = inhibition | Potency
COc1cc(-c2cc3n(C)c(C)c(CCC(=O)Nc4ccc(F)cc4)c(=O)n3n2)cc(OC)c1OC | -2.64% (inactive) | –
CCOc1ccc(N(C)S(=O)(=O)c2cc(-c3cnc(C)o3)ccc2OC)cc1 | -2.82% (inactive) | –
c1ccc2c(C[n+]3csc4ccccc43)cccc2c1 | – | 44.7 µM (active)
Cc1ccc(C(=O)COC(=O)C(Cc2c[nH]c3ccccc23)NC(=O)c2ccc(Br)cc2)cc1 (configuration not stated) | 6.05% (inactive) | –
CC(C)c1ccc(C2C(C#N)=C(N)Oc3c2oc(CO)cc3=O)cc1 (configuration not stated) | -3.81% (inactive) | –
Cc1csc(-c2coc3cc(O[C@@H]4O[C@H](CO)[C@@H](O)[C@@H](O)[C@H]4O)ccc3c2=O)n1 | 9.43% (inactive) | –
CCc1nn(CC(=O)N2CCN(c3ccc(Cl)cc3)CC2)c(=O)c2cc3occc3n12 | 22.3% (inactive) | –
CCCC(=O)Nc1ccc(NC(=O)c2sc3ccccc3c2Cl)cc1 | 1.71% (inactive) | –
COc1cc(C(=O)N2CCC(c3ccncc3)CC2)cc(OC)c1OC | 6.52% (inactive) | –
Cc1cccc(N2CCN(c3ccc(C(=O)O)cc3NC(=O)c3ccccc3F)CC2C)c1 (configuration not stated) | 1.51% (inactive) | –
CCCCC(=O)NCc1ccc(F)cc1 | – | 3.16 µM (active)
O=C(Nc1ccccc1-c1ccccc1)c1cccs1 | – | 70.8 µM (active)
O=c1cc(CO)oc(C(Nc2cccc([N+](=O)[O-])c2)c2ccccn2)c1O (configuration not stated) | – | 79.4 µM (active)
CCOC(=O)NNc1cc(C(F)(F)F)ccn1 | -1.56% (inactive) | –
C[C@H]1CCC[C@@]2(C)CCCC[C@]12O | 0.107% (inactive) | –
Cc1ccc(F)cc1NC(=O)CCSc1nc(-c2ccco2)cc(C(F)(F)F)n1 | 7.81% (inactive) | –

SMILES | max response, negative = inhibition | Potency
COCCNC(=O)c1ccc2c(c1)N(Cc1cccc(Cl)c1)C(=O)c1ccccc1S2(=O)=O | 5.24% (inactive) | –
CC(=O)N1c2ccc(S(=O)(=O)N3CCCCCC3)cc2CC1C(=O)NCc1ccccc1C (configuration not stated) | 5.71% (inactive) | –
COC(=O)c1ccc(Cn2c(SCC(=O)N(C)c3ccccc3)nc3ccccc32)cc1 | 14.3% (inactive) | –
O=C(COC(=O)/C=C/c1cn(-c2ccccc2)nc1-c1cccnc1)Nc1ccc(Cl)cc1Cl | -8.09% (inactive) | –
Cc1ccc(C)c(N2CCN(C(=O)Cn3ncc4c(=O)oc5ccc(C)cc5c43)CC2)c1 | -7.32% (inactive) | –
COc1ccccc1-c1cc(C(F)(F)F)nc(S(=O)(=O)CCCC(=O)Nc2ccc(F)cc2F)n1 | – | 56.2 µM (active)
CCOC(=O)c1ccc(NC(=O)c2nc(SCc3ccc(F)cc3)ncc2Cl)cc1 | -10.3% (inactive) | –
CC(C)(C)SCCNC(=O)c1cccc([N+](=O)[O-])c1 | -16.4% (inactive) | –
O=C(Nc1nc2ccc(F)cc2s1)c1nc(SCc2ccccc2F)ncc1Cl | -2.57% (inactive) | –
O=C(/C=C/c1ccc(Cl)cc1Cl)c1cccnc1 | – | 20 µM (active)
COc1ccc(-c2nc3ccccc3s2)cc1NC(=O)COc1ccccc1C | 1.1% (inactive) | –
Cc1cc(Cl)ccc1OCC(=O)N(Cc1ccc(N(C)C)cc1)C1CCS(=O)(=O)C1 (configuration not stated) | 9.26% (inactive) | –
CCCCNC(=O)c1ccc2c(c1)NC(=O)C(C(C)C)N2 (configuration not stated) | -3.65% (inactive) | –
COC(=O)c1nc(NC(=O)c2ccccc2)n[nH]1 | -20% (inactive) | –
Nc1ccccc1SC(C[N+](=O)[O-])c1ccccc1 (configuration not stated) | – | 3.55 µM (active)
O=[N+]([O-])c1ccccc1S(=O)(=O)Nc1cccc2cccnc12 | 0.987% (inactive) and -18.8% (inactive) | –
